Assay [1] can be described thus: HepG2 liver cancer cell viability effects, profiling panel, resazurin fluorescence, 24 h, PK04 Diversity Set (AID 1172). Note: test concentration not given here. The settings on record: higher = more signal. (The colour change of resazurin is a common sign of viable cells or microbes.)
Assay [2] is described as follows: basal S. cerevisiae growth modulation, no modifier, primary screen, OD600, strain BY4716, 24 h, basal condition (AID 1173). The settings on record: OD600, 24 h, higher = more signal, called active from +8 up or from −8 down.
Assay [3] can be described thus: MM1S myeloma cell viability, profiling panel, resazurin fluorescence, basal, 24 h, PK04 Diversity Set (AID 1174).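 Note: MM1S multiple myeloma cell line; test concentration not given here.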 The conditions noted are these: higher = more signal, called active from +8 up or from −8 down.
For assay [4], the target named is Dihydroorotate dehydrogenase (quinone), mitochondrial (Plasmodium falciparum (isolate 3D7)) (UniProt Q08210). Description: PfDHODH enzyme inhibitors, primary screen, biochemical, C-terminal His tag, absorbance 600 nm (AID 1175).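 Note: recombinant parasite enzyme with a five histidine tag at its C terminus; test concentration not given here.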 The conditions noted are these: DCIP absorbance 600 nm, higher = more signal, called active from +8 up or from −8 down.
Assay [5] can be described thus: P. aeruginosa biofilm formation inhibitors, primary screen, strain PAO1, LB-PBS medium, absorbance 600 nm (AID 1176). Note: test concentration not given here. The settings on record: P. aeruginosa PAO1 growth/biofilm, A600, 12 h; higher = more signal.
Assay [6] can be described thus: S. cerevisiae RM11-1a growth modifiers, primary screen, strain RM11-1a, OD600, basal, 24 h (AID 1177).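 Note: cultures grown under basal conditions with no added stressor; test concentration not given here.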 The conditions noted are these: OD600, 24 h, higher = more signal, called active from +8 up or from −8 down.
A short description of assay [7]: E. coli acrAB mutant growth effects, primary screen, E. coli filamentation inducers, strain DRC39, OD650, 24 h (AID 1178).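 Note: growth measured as culture turbidity by optical density at 650 nm; test concentration not given here.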 The conditions noted are these: higher = more signal, called active from +8 up or from −8 down.
The nature of assay [8]: E. coli acrAB mutant growth effects, primary screen, E. coli filamentation inducers, strain DRC39, OD650, 48 h (AID 1179).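 Note: screen aims at cell division blockers that make cells filament.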 The conditions noted are these: E. coli DRC39 delta-acrAB growth, higher = more signal, called active from +8 up or from −8 down.
Assay [9] can be described thus: RPMI8226 myeloma cell viability, profiling panel, resazurin fluorescence, basal, 24 h, PK04 Diversity Set (AID 1180).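 Note: RPMI8826 multiple myeloma cell line at 5000 cells per well; test concentration not given here.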 The conditions noted are these: higher = more signal.
Assay [10] deals with E3 ubiquitin-protein ligase XIAP (Homo sapiens) (UniProt P98170). The experiment in a line: XIAP binders, primary screen, biophysical, small-molecule microarray, fluorescence 635 nm (AID 1181).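 Note: score merges 667 nm emission and signal to noise over triplicate slides.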 The settings on record: small-molecule microarray binding, higher = more signal.

The source made the active and inactive calls. Unless noted, the rule behind the calls is not given here.

Chain of E3 ubiquitin-protein ligase XIAP (Homo sapiens) (P98170 whole entry, looked up): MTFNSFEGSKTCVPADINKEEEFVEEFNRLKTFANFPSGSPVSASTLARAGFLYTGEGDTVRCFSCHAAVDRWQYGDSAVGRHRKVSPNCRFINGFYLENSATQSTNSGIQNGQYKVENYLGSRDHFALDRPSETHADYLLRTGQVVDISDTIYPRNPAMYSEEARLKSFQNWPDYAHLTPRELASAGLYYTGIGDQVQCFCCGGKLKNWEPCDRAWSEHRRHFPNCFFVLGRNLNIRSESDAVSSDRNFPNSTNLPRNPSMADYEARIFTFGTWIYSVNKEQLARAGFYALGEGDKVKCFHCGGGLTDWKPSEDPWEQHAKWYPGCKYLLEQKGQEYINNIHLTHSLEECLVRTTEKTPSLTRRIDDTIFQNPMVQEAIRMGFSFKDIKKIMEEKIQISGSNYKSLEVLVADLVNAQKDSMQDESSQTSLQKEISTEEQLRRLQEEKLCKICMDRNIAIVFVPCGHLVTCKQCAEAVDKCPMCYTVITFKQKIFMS
Chain of Dihydroorotate dehydrogenase (quinone), mitochondrial (Plasmodium falciparum (isolate 3D7)) (Q08210 whole entry, looked up): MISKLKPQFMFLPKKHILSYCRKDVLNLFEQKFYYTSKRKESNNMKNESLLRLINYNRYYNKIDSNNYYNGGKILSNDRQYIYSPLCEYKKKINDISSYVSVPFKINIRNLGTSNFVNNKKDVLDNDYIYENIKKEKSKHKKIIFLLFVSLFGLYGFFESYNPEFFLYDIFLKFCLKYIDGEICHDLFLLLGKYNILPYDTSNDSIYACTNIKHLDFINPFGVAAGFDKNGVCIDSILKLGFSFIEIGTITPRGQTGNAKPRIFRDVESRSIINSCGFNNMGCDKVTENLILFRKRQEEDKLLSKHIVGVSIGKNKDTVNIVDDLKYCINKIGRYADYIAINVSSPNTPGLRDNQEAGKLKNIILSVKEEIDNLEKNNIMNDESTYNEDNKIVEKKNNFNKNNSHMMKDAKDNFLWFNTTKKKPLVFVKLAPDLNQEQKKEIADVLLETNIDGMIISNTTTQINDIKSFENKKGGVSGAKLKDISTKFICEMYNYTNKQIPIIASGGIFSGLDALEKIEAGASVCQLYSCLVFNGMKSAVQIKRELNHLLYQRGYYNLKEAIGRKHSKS

For `COc1c(C)cc(-c2nc(-c3ccccc3)c3c(c2C)CO[Si]3(C(C)C)C(C)C)cc1C`, the z-score is 1.16 in assay [1]; 0.709 (inactive) in [2]; 0.032 (inactive) in assay [3]; 0.845 (inactive) in [5]; -0.0161 (inactive) in assay [6]; 0.187 (inactive) in [7]. In addition, the z-score is 0.135 (inactive) in [8] and 0.199 in assay [9]. Further, the composite z-score in [4] was 0.08 (inactive); in assay [10], 0.53.
In the case of `[N-]=[N+]=NCc1ccccc1[C@H]1OC(c2ccc(OCCCO)cc2)=N[C@@]1(CCS(=O)(=O)c1ccccc1)C(=O)O`, the z-score was 0.086 in [1]; -1.04 (inactive) in assay [2]; -0.389 (inactive) in assay [3]; -0.0304 (inactive) in assay [5]; -0.81 (inactive) in [6]; -0.589 (inactive) in assay [7]. The z-score is -0.336 (inactive) in [8] and 0.0678 in assay [9]. In addition, the composite z-score in assay [4] is -1.14 (inactive); in [10], 0.273.
Regarding `COC(=O)c1c2oc(c1C(=O)OC)C(=O)N[C@H](Cc1ccccc1)Cn1cc(nn1)C1(CCCCC1)NC(=O)N[C@H](CO)CC2`, the z-score in assay [1] was 0.483; in assay [2], -2.6 (inactive); in assay [3], 0.247 (inactive); in assay [5], 0.772 (inactive); in assay [6], 0.0801 (inactive); in [7], -0.051 (inactive). For the same molecule, the z-score in [8] was 0.565 (inactive); in [9], 0.245. Further, the composite z-score is -0.174 (inactive) in assay [4] and -0.113 in assay [10].
Regarding `O=C1N(Cc2ccccc2)c2ccccc2C[C@@]12N=C(c1ccc(OCCCO)cc1)O[C@H]2c1ccccc1`, the z-score in assay [1] was -0.449; in assay [2], -1.21 (inactive); in assay [3], -2.11 (inactive); in assay [5], 2.26 (inactive); in assay [6] it was 1.18 (inactive); in [7], 0.0946 (inactive). Also, the z-score in assay [8] was -0.928 (inactive); in [9], -1.69. For the same molecule, the values for the composite z-score in assay [4] and in assay [10] were 0.318 (inactive) and 0.0918, respectively.
Consider `CO[C@H]1O[C@H](CO)[C@@H](OC(=O)Nc2cccc(F)c2)[C@H](OC(=O)Nc2ccc3c(c2)OCO3)[C@@H]1OC(=O)Nc1ccc2c(c1)OCO2`, for which the z-score is -0.705 in [1]; 1.38 (inactive) in [2]; -1 (inactive) in assay [3]; 0.661 (inactive) in assay [5]; 1.82 (inactive) in assay [6]; 1.04 (inactive) in assay [7]. Moreover, the z-score in [8] is 0.761 (inactive); in [9], -0.931. Moreover, the results for the composite z-score in assay [4] and in [10] were 0.368 (inactive) and 0.0526, respectively.
As to `COC(=O)Cn1c(C(=O)N(C)C)cc2c1C[C@H]1CN(C(=O)c3ccccc3)[C@@](Cc3ccccc3)(C(=O)OC)[C@@H]21`, the z-score in [1] was 0.971; in [2] it was 0.282 (inactive); in assay [3] it was 0.52 (inactive); in assay [5], -0.747 (inactive); in assay [6] it was -0.161 (inactive); in assay [7] it was 0.304 (inactive). Further, the z-score in assay [8] is -1.15 (inactive); in assay [9], 1.09. Besides, the composite z-score was -0.777 (inactive) in [4] and 0.343 in assay [10].
Turning to `COCCOC(=O)N1C(=O)[C@@]2(c3ccccc31)[C@H](C(=O)Nc1nc3ccccc3s1)[C@H]1C(=O)O[C@H](c3ccccc3)[C@H](c3ccccc3)N1[C@@H]2c1ccccc1OCCO`, the z-score in [1] is -0.49; in assay [2] it was 2.38 (inactive); in assay [3] it was -0.304 (inactive); in assay [5], 2.9 (inactive); in assay [6], 2.25 (inactive); in [7], 0.0795 (inactive). The z-score in assay [8] was -0.315 (inactive); in assay [9], -0.236. Also, the composite z-score was 1.38 (inactive) in assay [4] and 0.0245 in [10].
As to `CC[C@@H](O[Si](C#C[Si](C(C)C)(C(C)C)C(C)C)(C(C)C)C(C)C)c1cn(Cc2cccc(Cl)c2)nn1`, the z-score is 0.318 in [1]; 1.42 (inactive) in assay [2]; 0.0769 (inactive) in assay [3]; 0.313 (inactive) in [5]; 1.33 (inactive) in assay [6]; -0.0544 (inactive) in [7]. The z-score in [8] is 0.309 (inactive); in [9] it was 0.961. The composite z-score was 0.625 (inactive) in assay [4] and 0.0583 in assay [10].

These data come from PubChem BioAssay.
